# Reference: PubChem BioAssay AID1035472 (Broad Institute, 2014)
# The source made the active and inactive calls. How the calls were made is not given here.
# Assay: HepG2 cell cytotoxicity, dose response, cytotoxicity control, dry powder samples (AID 1035472)
# Settings: HepG2 viability, ATP luminescence (CellTiter-Glo), 72 h; series mostly up to 100 µM
smiles,measurement,value
Cn1c(NC(=O)c2ccccc2)nc2c3cnccc3ccc21,outcome,inactive
